# High-throughput results (PubChem BioAssay)
# IkB signaling: inhibitors of IkB signaling in ABC-DLBCL cells; ABC-DLBCL IkBa-CBG/CBR dual luciferase ratio, 4 h; response scale: scaled: untreated 0%, proteasome inhibitor 100%; Potency, µM (highest dose often 57.1 µM), for the others: at the highest dose IkBa stabilization activation; 110,000 compounds, 0.04% hits; AID 445; active = well fitted curve in the direction sought with a large enough effect in the signal ratio, not every such curve was filed as active; inconclusive = small, poorly fitted or top-dose-only effect, or a change in a side signal; the % refers to the signal ratio;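 also: potency is read from the fitted curve at half-maximal effect; the direction sought is a rising ratio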
#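 Curves were fitted separately to fusion (green), unfused (red) and ratio luminescence, then classed by r2, magnitude and activity. Cells: OCI-Ly3, 4 h compound plus doxycycline at 37C; 10 uM MG-132 defined full response.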
# Luciferase inh: firefly luciferase inhibition. 72,000 compounds, 2.2% hits. P08659. AID 411. purified firefly luciferase, luminescence, 8 min. Potency, µM (doses to about 57.1 µM), without a hit: top-dose activity change, negative = inhibition, usual class: inhibitors; also: potency is read from the fitted curve at half-maximal effect; % is scaled to controls: 0 for no effect and ±100 for the full control effect; nearly all actives have a fitted effect of over 40% in size
#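 Firefly luciferase (PKLight detection mix) with 10 uM ATP in pH 7.2 imidazole buffer (KCl, MgCl2, Tween 20, BSA). Compounds tested across a concentration series (qHTS). Luminescence read after 8 min at ambient temperature.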
# IMPase cell inh: membrane-permeable compound that blocks inositol monophosphatase. CHO-M1 cells, IP1 accumulation, HTRF TR-FRET ratio. inhibition (IP1 accumulation), % at 46.1 µM. 120,000 tested, under 10 active; active = well fitted curve in the direction sought with a large enough effect in the signal ratio, not every such curve was filed as active; inconclusive = small, poorly fitted or top-dose-only effect, or a change in a side signal; inactive = no such curve, though single readings can be large or run the other way; the % refers to the signal ratio;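 also: cells stimulated with carbachol in lithium chloride buffer; plate controls were DMSO basal wells for no effect and reference inhibitor wells for full effect; higher means more IMPase inhibition seen as more IP1 and lower FRET ratio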
# Target sequence (P97697 whole entry, looked up): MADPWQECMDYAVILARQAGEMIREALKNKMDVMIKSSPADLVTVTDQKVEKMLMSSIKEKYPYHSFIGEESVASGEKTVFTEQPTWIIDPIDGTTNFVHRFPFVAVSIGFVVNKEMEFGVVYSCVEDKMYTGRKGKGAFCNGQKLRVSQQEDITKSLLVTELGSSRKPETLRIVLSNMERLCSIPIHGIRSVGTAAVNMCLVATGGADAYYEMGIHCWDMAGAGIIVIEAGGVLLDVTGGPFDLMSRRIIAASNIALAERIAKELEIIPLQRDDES
#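 Measured: the HTRF emission ratio (665/620 nm) plus the 620 nm donor channel, each fitted to the Hill equation to give AC50. Cells were CHO-M1 given compounds up to 46 uM and a 30 min carbachol stimulation at 37C.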
# Hsp90 Hop PPI: changes Hsp90-Hop TPR2A binding signal, up or down; AlphaScreen TPR2A-His6 binding biotin-Hsp90 C-terminal peptide; Potency, µM (top dose mostly 57 µM), for inactives: top-dose activity change, negative = inhibition; 71,000 compounds, 0.44% hits; active = well fitted curve in either direction with a large enough effect; inconclusive = small, poorly fitted or top-dose-only effect, or another doubt; also: potency is read from the fitted curve at half-maximal effect; % is scaled to controls: 0 for no effect and ±100 for the full control effect
# p53ts 32C tox: p53ts cell cytotoxicity, permissive temperature. H1299-p53A138V at 32C, ATP luminescence viability, 24 h. Potency, µM (top dose mostly 46.1 µM), without a hit: top-dose activity change, negative = cytotoxicity, hits mostly cytotoxic. 130,000 compounds, 0.93% hits;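 also: potency is read from the fitted curve at half-maximal effect; 0% = DMSO and -100% = full killing by reference compound; nearly all actives have a fitted effect of over 55% in size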
#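 ATP-content luminescence (ATPlite) read-out after 24 h compound exposure at 32C in H1299-p53A138V cells (600/well). Tested up to 46 uM. Normalized to DMSO (0%) and 100 uM tamoxifen (100% killing); Hill-fit AC50.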
# p53ts 39C tox: p53ts cell cytotoxicity, nonpermissive temperature | H1299-p53A138V viability at 39C, ATP luminescence, 24 h | 130,000 compounds, 1.5% hits | Potency, µM (highest dose often 46.1 µM), without a hit: top-dose activity change, negative = cell killing, actives largely listed as cytotoxic; also: potency is read from the fitted curve at half-maximal effect; % is scaled to controls: 0 for no effect and ±100 for the full control effect; nearly all actives have a fitted effect of over 55% in size
# Starred values were filed as active, the others as inactive; ? = inconclusive; nt = no result shown; ! = a repeat was not active; [ ] = remark or other dose. This is one part of a sample in which hits are shown more often than they occur. Unless noted, calls follow the shape of the dose curve; as a rule, active = well fitted curve in the direction sought with a large enough effect; inconclusive = small, poorly fitted or top-dose-only effect, or another doubt; inactive = no such curve, though single readings can be large; an effect the other way counts as inactive or inconclusive.
SMILES,IkB signaling,Luciferase inh,IMPase cell inh,Hsp90 Hop PPI,p53ts 32C tox,p53ts 39C tox
COc1c(O)cc2oc3cc(O)c(CC=C(C)C)c(O)c3c(=O)c2c1CC=C(C)C,1%[11.4 µM],1%[11.4 µM],1,-7%,10µM*!,32µM*
COc1ccccc1NC(=O)CSc1nc2ccccc2c2nc(-c3ccccc3)nn12,3%,nt,nt,nt,9%,-27%
Cn1c(NC(=O)c2cc(-c3ccc4c(c3)OCO4)nc3ccccc23)cc(=O)n(C)c1=O,0%,2.5µM*,1,3%,16µM*,13µM*
O=C(CN1C(=O)CCC1=O)Nc1nc(-c2nc3ccccc3s2)cs1,-5%,13µM*,-23,-2%,?,?
COc1ccc(-c2cc3nc(-c4ccccc4)cc(N4CCC5(CC4)OCCO5)n3n2)cc1,?,6%,-13,16µM*,0%,-9%
CCCCCCCNS(=O)(=O)c1cccc2c(Cl)cccc12,?,3%,-2,?,-29%,?
O=C(CSc1nc(=O)n(Cc2ccccn2)c2c1CCC2)Nc1ccccc1,?,nt,nt,nt,-6%,11%
Cc1ccc(S(=O)(=O)N(CC(=O)Nc2c(C)cccc2C)c2cccc(Cl)c2)cc1,?,nt,nt,nt,-2%,19%
Cc1ccc(Cl)cc1N(C)C(=O)c1sc2nc3n(c(=O)c2c1C)CCCC3,1%,nt,nt,nt,-3%,-29%
CCN1CCN(c2cc(C)c3cc(NC(=O)/C=C/c4cccc(Cl)c4)ccc3n2)CC1,?,nt,nt,nt,?,3.2µM*
COc1ccc(CC(=O)Nc2cc(-c3nc4cccnc4s3)ccc2C)cc1,0%,nt,nt,nt,?,13µM*
COc1ccc(NC(=O)c2c(C)oc3ccc(O)c(CN4CCC(C)CC4)c23)cc1Cl,?,nt,nt,nt,-6%,32µM*
CCOC(=O)c1sc(NC(=O)c2ccccc2)cc1C,nt,nt,10,nt,nt,nt
Brc1cccc(-c2nnn3c2nc(NCc2ccc4c(c2)OCO4)c2ccccc23)c1,?,nt,nt,nt,-5%,?
COC(=O)N1CCC2(CCCN(c3ncccn3)C2)CC1,3%[11.4 µM],0%[11.4 µM],nt,1%,-1%,-2%
Cc1ccc(OCc2nc(-c3ccccc3)no2)c(C)c1,3%,16µM*,4,?,-16%,-3%
COC(=O)/C=C\c1cc(O)ccc1O,?,-14%,8,-9%,?,?
Nc1nc(-c2ccc3c(c2)OCCO3)cs1,-1%,25µM*,9,-10%,?,?
Cc1ccc(CNc2nc(-c3ccco3)nn2C(=O)c2ccccc2[N+](=O)[O-])cc1,-1%,nt,nt,nt,?,10µM*
Cc1ccc(-c2nc3ccccc3n2C)o1,nt,nt,5,nt,nt,nt
C[C@H](C(=O)c1ccncc1)c1ccccn1,1%[11.4 µM],1%[11.4 µM],nt,0%[11 µM],2%[9.22 µM],3%[9.22 µM]
CSc1ccccc1NC(=O)CCS(=O)(=O)c1nc(-c2ccc3c(c2)OCO3)cc(C(F)(F)F)n1,-2%,nt,nt,nt,?,4µM*
CC(=O)Nc1cccc(Cn2cccn2)c1,9%,1%,2,-2%,0%,19%
CCOC(=O)c1ccc(NC(=O)CSc2nc3c(c(=O)n2C)SC(C)C3)cc1 (stereo not given),-1%,4%,15,-4%,7.9µM*,13µM*
c1coc(CNc2nc(-c3ccncc3)cs2)c1,?,-20%,-6,0%,-12%,-9%
SMILES,IkB signaling,Luciferase inh,IMPase cell inh,Hsp90 Hop PPI,p53ts 32C tox,p53ts 39C tox
CCC(Sc1nnc2c(n1)[nH]c1ccccc12)C(=O)Nc1nnc(C(C)C)s1 (stereo not given),8%,nt,-3,nt,?,10µM*
O=c1oc2ccccc2cc1-c1cn2cc(Cc3cc(Cl)ccc3Cl)sc2n1,0%,nt,3,nt,-4%,10%
COc1cccc2oc(-c3ccccc3)cc(=O)c12,nt,nt,3,nt,10µM*,7.9µM*
COCCNC(=O)c1noc2c1CCc1cc(OC)ccc1-2,-2%,13µM*,-7,1%,-26%,?
CCCCN(C)CCCNC(=O)Cn1ncc2c3ccccc3n(Cc3ccccc3F)c2c1=O,0%,nt,nt,nt,-4%,13µM*
COc1ccc(C(=O)Nc2ccc3oc(-c4cc(Cl)ccc4Cl)nc3c2)cc1Br,?,nt,-4,nt,?,10µM*
COc1ccc(NC(=O)c2ccc(-c3ccc(-c4noc(C)n4)cc3C)cc2)cc1N1CCN(C)CC1,?,-4%,-3,?,?,20µM*
Cc1ccc(O)c(C(=O)CC(=O)c2cccc(F)c2)c1,-2%,-2%,-6,-26%[11 µM],-14%,-11%
O=C(CSc1nc2ccccc2o1)Nc1nc2c(s1)CCCC2,?,10µM*,nt,0%,?,13µM*
N#Cc1c(/N=C/c2ccco2)sc2c1CCC2,1%,2.5µM*,4,-8%,?,-19%
O=C(NC1CCCCC1)c1noc2c1CCCCC2,?,20µM*,1,-5%,?,?
COc1ccc(CNc2ccnc(-c3ccccc3CN(C)C)n2)c(OC)c1,1%[11.4 µM],2%[2.29 µM],nt,-10%,-17%,-24%
Cc1cccc(N2CCN(c3cc(C)nc4c(-c5ccc(Cl)cc5)c(C)nn34)CC2C)c1 (stereo not given),-2%,nt,nt,nt,11%,-5%
CCOC(=O)c1ccc(N2C(=O)c3n[nH]c(C)c3C2c2ccc(CC)cc2)cc1 (stereo not given),3%,nt,nt,nt,-17%,-16%
CC[C@H](C)C(=O)O[C@@H]1CCC=C2C=C[C@H](C)[C@@H](CC[C@H]3C[C@@H](O)CC(=O)O3)[C@H]21,2%,-1%,nt,-5%,nt,nt
CCc1ccc(NC(=O)c2noc3c2CCCCC3)cc1,1%,-22%,2,-1%,-20%,-12%
O=C(Nc1ccc(CCC(=O)N2CCCC2)cc1)c1ncn[nH]1,0%,-3%,?,?,-5%,-10%
COc1ccc(-c2csc(NCc3ccco3)n2)cc1,11%,5µM*,10,-12%,?,?
O=C1c2[nH]nc(-c3ccccc3O)c2C(c2cccc(O)c2)N1Cc1ccco1 (stereo not given),nt,nt,-7,nt,nt,nt
